# Measured values from the supplement of paper PMC6555819.
# Legend:
# Assay in all cases: PBM binding z-score (relative to random genomic background probes); higher = stronger binding; sequences stand for … in GC…GCGATTGACAGCGTAGAATGAAGG
# [1] = system: FXR:RXRa (NR concentration 270 nM, RXRa partner concentration 90 nM)
# How it was run: (§1)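 Ligand-free nuclear receptor dimers were applied to custom Agilent 4×180K protein-binding microarrays whose double-stranded probes carried direct-repeat seeds, single-nucleotide variants, half-site ablations and random human genomic background sequences in 34-nt variable regions. Incubation lasted 1 h. Binding z-scores were computed against the random background probes from regression-normalized fluorescence.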
# [2] = system: LXRa:RXRa (NR concentration 270 nM, RXRa partner concentration 90 nM)
# How it was run: as §1
# [3] = system: LXRa homodimer (NR concentration 270 nM)
# How it was run: as §1
# [4] = system: LXRb:RXRa (NR concentration 270 nM, RXRa partner concentration 90 nM)
# How it was run: as §1
# [5] = system: LXRb homodimer (NR concentration 270 nM)
# How it was run: as §1
# [6] = system: PPARa:RXRa (NR concentration 270 nM, RXRa partner concentration 90 nM)
# How it was run: as §1
# [7] = system: PPARg:RXRa 270nM:90nM, anti-RXR (NR concentration 270 nM, RXRa partner concentration 90 nM)
# How it was run: as §1
# [8] = system: PPARg:RXRa 30nM:10nM, anti-RXR (NR concentration 30 nM, RXRa partner concentration 10 nM)
# How it was run: as §1
# [9] = system: PPARg:RXRa 90nM:30nM, anti-RXR (NR concentration 90 nM, RXRa partner concentration 30 nM)
# How it was run: as §1
# [10] = system: PPARg:RXRa DBDmut IVT, anti-RXR (DBD mutation: RXRa K156A/R161A, NR concentration 270 nM, RXRa partner concentration 90 nM)
# How it was run: as §1
# [11] = system: PPARg:RXRa IVT, anti-PPARg (NR concentration 270 nM, RXRa partner concentration 90 nM)
# How it was run: as §1
# [12] = system: PPARg DBDmut:RXRa IVT, anti-PPARg (DBD mutation: PPARg1 K132A/R137A, NR concentration 270 nM, RXRa partner concentration 90 nM)
# How it was run: as §1
# [13] = system: PPARg DBDmut IVT, anti-PPARg (DBD mutation: PPARg1 K132A/R137A, NR concentration 270 nM)
# How it was run: as §1
# [14] = system: PPARg homodimer (NR concentration 180 nM)
# How it was run: as §1
# [15] = system: PXR:RXRa (NR concentration 270 nM, RXRa partner concentration 90 nM)
# How it was run: as §1
# [16] = system: PXR homodimer (NR concentration 270 nM)
# How it was run: as §1
# [17] = system: RARa:RXR (NR concentration 270 nM, RXRa partner concentration 90 nM)
# How it was run: as §1
# [18] = system: RARa homodimer (NR concentration 270 nM)
# How it was run: as §1
# [19] = system: RARb:RXRa (NR concentration 270 nM, RXRa partner concentration 90 nM)
# How it was run: as §1
# [20] = system: PPARg:RXRa (NR concentration 180 nM, RXRa partner concentration 90 nM)
# How it was run: as §1
Sequence,PBM binding z-score [1],PBM binding z-score [2],PBM binding z-score [3],PBM binding z-score [4],PBM binding z-score [5],PBM binding z-score [6],PBM binding z-score [7],PBM binding z-score [8],PBM binding z-score [9],PBM binding z-score [10],PBM binding z-score [11],PBM binding z-score [12],PBM binding z-score [13],PBM binding z-score [14],PBM binding z-score [15],PBM binding z-score [16],PBM binding z-score [17],PBM binding z-score [18],PBM binding z-score [19],PBM binding z-score [20]
ACTCGGAGGATAAAGGTCAGAGCTACGCCAGTGA,3.3,3.42,1.27,2.83,0.273,4.23,6.4,5,6.8,0.595,3.02,-0.0489,0.296,4.61,3.25,0.221,4.24,2.08,4.01,–
TTAACAAGGTGAAAGGTCGTTGATGCACGCCTTG,3.99,3.48,0.202,2.81,-0.19,6,8.81,9.66,9.79,4.84,5.57,0.666,0.131,2.13,3.92,0.791,5.73,-0.215,3.09,–
AGTCAAAGGTCACTAGGTAACGTAAGATTCAGCT,7.63,6.45,2.46,5.48,2.78,6.42,8.5,6.26,8.47,5.65,7.5,1.54,0.924,4.05,4.94,1.04,5.94,2.79,–,–
CGAACTAGGTCACAGGACAGTGAAAGGCGACGTA,4.05,2.67,-0.102,1.78,-0.469,5.21,7.37,4.65,7.31,8.61,8.91,–,3.67,2.35,1.38,-0.238,2.22,0.616,4.11,8.8
CGAACTAGGTCAACGGACAGTGAAAGGCGACGTA,3.7,2.16,-0.117,1.22,-0.431,4.75,6.86,4.42,6.52,8.1,8.37,–,-0.094,1.63,0.839,-0.0597,1.77,-0.351,3.89,8.09
CGAACTAGGTCACCAGAACAGTGAAGAGGTTGGA,3.61,2.14,-0.204,1.65,-0.116,5.2,6.91,5.08,6.61,8.55,8.85,–,1.39,1.64,1.29,-0.143,2.45,0.0997,4.2,8.46
ATATGTAGGTTAGGGTCAATCAGAAAGTAGGGAA,4.67,3.66,0.491,3.9,1.23,5.48,6.41,3.89,5.93,6.1,6.62,–,1.96,2.82,3.61,1.38,4.43,1.88,3.59,7.67
